# Test results taken from PubChem BioAssay.
# The source made the active and inactive calls. Unless noted, the rule behind the calls is not given here.
# How the values were obtained:
# [1] = compounds binding Alexa647 anti-His antibody – biochemical, small-molecule microarray, 635 nm fluorescence, artefact control for SMM control protein annotation, primary screen (AID 1128); conditions: higher = more signal;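 note: score merges feature fluorescence with signal-to-noise for each printed compound spot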
# [2] = system: Human papillomavirus type 1a E7 protein (residues 1-88); experiment: HPV1a E7 small-molecule binders, primary screen, biochemical, small-molecule microarray, residues 1-88, 635 nm (AID 1129); conditions: small-molecule microarray binding, fluorescence 635 nm; higher = more signal
# [3] = molecular target: Focal adhesion kinase 1 (Homo sapiens) (UniProt Q05397); experiment: PTK2 protein binding on printed compound slides – biochemical, small-molecule microarray, 635/667 nm fluorescence, BSA, DTT, primary screen (AID 1130); conditions: 635 nm fluorescence, higher = more signal;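 note: composite of spot emission at 667 nm and signal to noise over triplicate slides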
# [4] = system: Fibrinogen (Alexa647-labelled); experiment: Alexa647-fibrinogen binding to printed small molecules – biochemical, small-molecule microarray, 635/667 nm fluorescence, artefact control for SMM control-protein annotation, profiling panel (AID 1131); conditions: fibrinogen-A647 binding fluorescence, higher = more signal;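 note: z-score merges 667 nm fluorescence with per-spot signal-to-noise over triplicate slides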
# [5] = molecular target: Follistatin (Homo sapiens) (UniProt P19883); experiment: FST protein binding to printed compounds – biochemical, small-molecule microarray, 635/667 nm fluorescence, primary screen (AID 1132); conditions: 635 nm fluorescence, higher = more signal
# [6] = molecular target: Fibroblast growth factor 2 (Homo sapiens) (UniProt P09038); experiment: basic fibroblast growth factor binding to printed compounds – biochemical, small-molecule microarray, 635/667 nm fluorescence, primary screen (AID 1133); conditions: FGF2, fluorescence 635/667, higher = more signal
# [7] = JC-1 mitochondrial potential readout, lung cancer cells – cell-based, A549, JC-1 fluorescence, basal, 24 h, 100 nL, profiling panel (AID 1138); conditions: higher = more signal;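 note: A549 lung adenocarcinoma cells under basal conditions with no added stimulus; test concentration not given here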
# [8] = system: Lefty1; experiment: Lefty1 protein binding to printed compounds – biochemical, small-molecule microarray, 635/667 nm fluorescence, primary screen (AID 1139); conditions: fluorescence 635/667, higher = more signal
# [9] = system: wheat germ agglutinin (Triticum aestivum), Alexa647-labelled; experiment: Alexa647-WGA lectin binding to printed small molecules – biochemical, small-molecule microarray, 635/667 nm fluorescence, artefact control for SMM control-protein annotation, profiling panel (AID 1140); conditions: WGA-A647 binding, 635 nm fluorescence, higher = more signal;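 note: score merges 667 nm feature emission with signal to noise over triplicate slides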
# [10] = molecular target: Luciferin 4-monooxygenase (Photinus pyralis) (UniProt P08659); experiment: inhibition of purified Photinus pyralis luciferase – biochemical, luminescence, purified enzyme, 2006 set, primary screen (AID 1141); conditions: purified firefly luciferase, SteadyGlo luminescence, 30 min; higher = more signal, called active from +8 up or from −8 down;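 note: cell-free assay with purified firefly luciferase at 100 ng per well in PBS; test concentration not given here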
# [11] = system: Wnt5a (protein binding on small-molecule microarray); experiment: small molecules binding Wnt5a protein – biophysical, small-molecule microarray, 635/667 nm fluorescence, primary screen (AID 1142); conditions: 635 nm fluorescence, higher = more signal;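 note: fluorescence read at 667 nm with signal to noise per printed feature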
# [12] = ATP-based viability of Huh7 replicon cells – cell-based, CellTiter-Glo luminescence, basal, 48 h, cytotoxicity control for HCV replication inhibitor project, primary screen (AID 1143); conditions: higher = more signal, called active from +8 up or from −8 down;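 note: Huh7 hepatoma cells carrying a hepatitis C replication reporter with no stimulus; test concentration not given here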
# [13] = Pseudomonas biofilm growth suppression – PAO1 strain, BacTiter-Glo luminescence, LB-PBS, primary screen (AID 1144); conditions: P. aeruginosa PAO1 biofilm, 12 h, higher = more signal
# [14] = basal CRE-LacZ reporter activity in PC12 – cell-based, unstimulated, primary screen (AID 1145); conditions: no forskolin, luminescence, 4.5 h, higher = more signal, called active from +8 up or from −8 down
# [15] = forskolin-driven CRE-LacZ activity in PC12 – cell-based, CRE-LacZ reporter, forskolin-stimulated, primary screen (AID 1146); conditions: luminescence, 4.5 h, higher = more signal, called active from +8 up or from −8 down;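 note: PC12 cells with 6xCRE LacZ reporter stimulated by forskolin 10 µM; beta-galactosidase reporter signal reflecting CREB driven transcription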
# [16] = molecular target: Streptavidin (Streptomyces avidinii) (UniProt P22629); experiment: compounds binding control protein streptavidin – biophysical, small-molecule microarray, 635/667 nm fluorescence, artefact control for SMM compound annotation, primary screen (AID 1147); conditions: higher = more signal;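 note: signal reflects streptavidin binding to arrayed compounds as a control protein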
# [17] = probe aInhba binding on compound microarray – biochemical, small-molecule microarray, 635/667 nm fluorescence, primary screen (AID 1148); conditions: higher = more signal;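 note: score merges 667nm spot fluorescence with signal-to-noise for antibody binding to printed compounds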
# [18] = molecular target: Torsin-1A (Homo sapiens) (UniProt O14656); experiment: TOR1A wild-type binding on microarray – cell lysate, small-molecule microarray, lysate, 635/667 nm, primary screen (AID 1149); conditions: COS7 hTOR1A-WT lysate, 635 nm fluorescence, higher = more signal
# [19] = molecular target: Torsin-1A (Homo sapiens) (UniProt O14656); experiment: torsin A mutant lysate binding on microarrays – cell lysate, small-molecule microarray, COS7 lysate, 635/667 nm fluorescence, primary screen (AID 1150); conditions: COS7 hTOR1A mutant lysate, 635 nm fluorescence, higher = more signal;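 note: score pools 667 nm emission and signal to noise measuring lysate protein binding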
# [20] = system: Sonic hedgehog protein (Shh); experiment: Sonic hedgehog microarray binding compounds – biochemical, small-molecule microarray, 635/667 nm fluorescence, primary screen (AID 1151); conditions: 635 nm fluorescence, higher = more signal;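 note: Shh protein binding to compounds spotted on small-molecule microarray slides; score combines spot fluorescence intensity with signal-to-noise across triplicate slides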
# Chain of Focal adhesion kinase 1 (Homo sapiens) (Q05397 whole entry, looked up): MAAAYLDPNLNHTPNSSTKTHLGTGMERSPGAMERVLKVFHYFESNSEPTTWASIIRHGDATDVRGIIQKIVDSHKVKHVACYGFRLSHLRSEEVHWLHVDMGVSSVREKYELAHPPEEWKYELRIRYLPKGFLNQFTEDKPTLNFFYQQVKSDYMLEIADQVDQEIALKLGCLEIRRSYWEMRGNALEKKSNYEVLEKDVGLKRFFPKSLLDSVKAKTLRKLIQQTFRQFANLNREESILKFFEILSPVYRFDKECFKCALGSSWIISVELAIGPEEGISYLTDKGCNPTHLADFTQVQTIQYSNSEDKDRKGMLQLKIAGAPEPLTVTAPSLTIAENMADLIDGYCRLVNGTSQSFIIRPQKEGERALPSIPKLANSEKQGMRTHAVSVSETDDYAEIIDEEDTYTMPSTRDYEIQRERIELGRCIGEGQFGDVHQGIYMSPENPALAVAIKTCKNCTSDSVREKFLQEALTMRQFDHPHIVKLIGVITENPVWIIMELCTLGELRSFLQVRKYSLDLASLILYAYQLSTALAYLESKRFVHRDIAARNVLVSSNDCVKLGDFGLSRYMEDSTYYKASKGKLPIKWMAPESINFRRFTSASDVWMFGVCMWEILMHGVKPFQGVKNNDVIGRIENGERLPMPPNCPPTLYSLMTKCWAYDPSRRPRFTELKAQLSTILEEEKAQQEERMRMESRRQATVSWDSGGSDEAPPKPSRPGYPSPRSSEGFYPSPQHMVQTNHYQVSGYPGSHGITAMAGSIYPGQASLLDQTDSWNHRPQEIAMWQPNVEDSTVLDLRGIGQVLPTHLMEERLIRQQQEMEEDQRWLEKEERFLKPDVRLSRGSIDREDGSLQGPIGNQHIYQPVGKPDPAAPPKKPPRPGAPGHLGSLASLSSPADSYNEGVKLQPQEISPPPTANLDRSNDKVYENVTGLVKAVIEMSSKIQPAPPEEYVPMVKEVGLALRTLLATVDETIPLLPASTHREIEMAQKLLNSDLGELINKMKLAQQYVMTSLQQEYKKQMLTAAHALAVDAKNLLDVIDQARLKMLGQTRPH
# Chain of Fibroblast growth factor 2 (Homo sapiens) (P09038 whole entry, looked up): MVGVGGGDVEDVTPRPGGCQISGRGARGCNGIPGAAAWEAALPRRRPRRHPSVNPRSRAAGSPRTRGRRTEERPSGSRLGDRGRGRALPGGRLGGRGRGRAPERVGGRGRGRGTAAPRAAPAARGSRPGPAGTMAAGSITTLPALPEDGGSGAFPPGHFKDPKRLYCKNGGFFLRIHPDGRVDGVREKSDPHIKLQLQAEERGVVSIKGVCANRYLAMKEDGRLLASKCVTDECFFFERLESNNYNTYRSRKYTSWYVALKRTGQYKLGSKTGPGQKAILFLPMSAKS
# Chain of Streptavidin (Streptomyces avidinii) (P22629 whole entry, looked up): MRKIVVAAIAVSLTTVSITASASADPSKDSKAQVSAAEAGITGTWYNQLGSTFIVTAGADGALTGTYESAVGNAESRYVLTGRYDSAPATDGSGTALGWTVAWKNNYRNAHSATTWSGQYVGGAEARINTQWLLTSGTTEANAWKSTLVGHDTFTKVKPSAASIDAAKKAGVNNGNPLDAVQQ
# Chain of Torsin-1A (Homo sapiens) (O14656 whole entry, looked up): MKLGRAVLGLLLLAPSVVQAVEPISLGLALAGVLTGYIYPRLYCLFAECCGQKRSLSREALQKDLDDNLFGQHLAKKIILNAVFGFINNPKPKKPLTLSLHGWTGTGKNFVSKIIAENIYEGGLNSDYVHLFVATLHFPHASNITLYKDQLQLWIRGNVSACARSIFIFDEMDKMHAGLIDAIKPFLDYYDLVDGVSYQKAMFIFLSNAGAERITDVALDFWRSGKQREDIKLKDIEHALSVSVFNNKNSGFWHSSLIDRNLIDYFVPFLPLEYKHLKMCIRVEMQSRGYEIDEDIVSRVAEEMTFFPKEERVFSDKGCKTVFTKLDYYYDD
# Chain of Luciferin 4-monooxygenase (Photinus pyralis) (P08659 whole entry, looked up): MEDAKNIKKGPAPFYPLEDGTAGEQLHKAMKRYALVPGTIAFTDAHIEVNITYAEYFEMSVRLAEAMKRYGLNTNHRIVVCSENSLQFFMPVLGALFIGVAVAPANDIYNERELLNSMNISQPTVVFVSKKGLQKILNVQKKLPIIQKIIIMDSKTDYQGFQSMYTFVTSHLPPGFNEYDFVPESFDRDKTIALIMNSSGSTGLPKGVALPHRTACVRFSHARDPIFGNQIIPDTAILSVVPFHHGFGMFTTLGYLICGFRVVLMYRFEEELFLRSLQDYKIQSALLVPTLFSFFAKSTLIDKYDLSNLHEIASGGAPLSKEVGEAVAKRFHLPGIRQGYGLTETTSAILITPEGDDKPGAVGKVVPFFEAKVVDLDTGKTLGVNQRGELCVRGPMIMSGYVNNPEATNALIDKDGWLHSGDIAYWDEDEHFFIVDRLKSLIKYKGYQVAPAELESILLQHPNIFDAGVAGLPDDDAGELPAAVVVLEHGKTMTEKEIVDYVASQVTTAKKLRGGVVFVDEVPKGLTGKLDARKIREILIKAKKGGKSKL
# Chain of Follistatin (Homo sapiens) (P19883 whole entry, looked up): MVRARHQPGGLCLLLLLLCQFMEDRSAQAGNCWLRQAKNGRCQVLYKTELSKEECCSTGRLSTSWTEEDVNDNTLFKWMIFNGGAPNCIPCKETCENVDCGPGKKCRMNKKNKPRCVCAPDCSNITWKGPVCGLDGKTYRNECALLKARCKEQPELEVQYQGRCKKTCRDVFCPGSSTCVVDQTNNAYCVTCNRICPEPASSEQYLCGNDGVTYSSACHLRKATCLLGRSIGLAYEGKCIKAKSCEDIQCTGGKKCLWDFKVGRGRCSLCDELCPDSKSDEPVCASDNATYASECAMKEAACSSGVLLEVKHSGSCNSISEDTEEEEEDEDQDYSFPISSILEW
Structure (SMILES),composite z-score [1],composite z-score [2],composite z-score [3],composite z-score [4],composite z-score [5],composite z-score [6],z-score [7],composite z-score [8],composite z-score [9],z-score [10],composite z-score [11],z-score [12],z-score [13],z-score [14],z-score [15],composite z-score [16],composite z-score [17],composite z-score [18],composite z-score [19],composite z-score [20]
CCN1C(=O)[C@H]2[C@H]3[C@H](O)[C@H](O)CC(=NOCC(C)C)[C@@H]3CC[C@H]2C1=O,0.768,1.04,0.627,0.231,0.84,0.0017,-0.753,0.625,-0.0157,0.887 (inactive),-0.111,-0.101 (inactive),0.258 (inactive),-0.929 (inactive),-0.2 (inactive),0.017,0.038,0.729,0.634,1.31
C#CCCCON=C1C[C@@H](O)[C@@H](O)[C@@H]2[C@@H]3C(=O)N(c4ccc(F)cc4F)C(=O)[C@@H]3CC[C@H]12,0.968,1.02,0.208,0.894,0.424,0.322,0.0852,0.662,0.0156,0.573 (inactive),0.166,-1.71 (inactive),-0.203 (inactive),-0.475 (inactive),0.278 (inactive),-0.222,-0.183,0.696,1.31,0.782
COC(=O)CC=C[C@@H](C)[C@@H](C=NO[C@@H]1O[C@H](COC(C)=O)[C@@H](OC(C)=O)[C@H](OC(C)=O)[C@H]1OC(C)=O)OC,0.662,0.036,0.107,-0.0528,-0.186,-0.347,-0.361,-0.268,-0.421,0.86 (inactive),0.359,0.36 (inactive),-0.743 (inactive),0.834 (inactive),0.0774 (inactive),-0.769,-0.165,0.698,0.32,0.0568
C#CCCCON=C1C[C@@H](O)[C@@H](O)[C@@H]2[C@@H]3C(=O)N(CCC(=O)OCC)C(=O)[C@@H]3CC[C@H]12,0.997,0.929,-0.0834,0.375,1.06,0.613,0.317,0.861,0.101,-0.891 (inactive),0.104,-1.42 (inactive),1.11 (inactive),-0.295 (inactive),0.783 (inactive),0.873,-0.0736,0.0183,0.36,1.65
C[C@@H]1C=CCC(=O)OC[C@H]2O[C@@H](C=C[C@@H]2O)[C@H](C)C=CCC(=O)OC1,0.341,-0.813,1.7,-1.06,1.56,1.98,2.16,1.71,-0.513,-1.82 (inactive),0.0051,-1.05 (inactive),-1.11 (inactive),0.344 (inactive),-0.812 (inactive),-0.224,-0.206,2.73,1.98,2.16
COC(=O)[C@@H]1CC[C@H](C)[C@@H](c2ccc(C)cc2)N1C(=O)c1ccc(C=NOC[C@@H](C)[C@H](OCc2ccccc2)C(C)C)cc1,0.336,0.673,0.936,0.857,0.915,0.698,1.26,0.799,0.37,-1.46 (inactive),0.156,-1.17 (inactive),0.978 (inactive),6.15 (inactive),-0.207 (inactive),0.409,-0.018,0.0707,0.537,1.28
CO[C@@H]1COC(=O)[C@H](CCSC)NC(=O)CC=C[C@@H](C)COC(=O)CCC[C@H]1C,-0.252,-1.17,-0.798,-2.26,1.44,1.97,0.803,1.84,-0.65,1.05 (inactive),-0.277,-2.75 (inactive),-0.88 (inactive),0.341 (inactive),0.85 (inactive),-1.47,-0.255,4.03,4.08,2.27
CCCCC#C[C@@H]1C=C[C@H](OC(C)=O)[C@@H](COC(C)=O)O1,0.113,0.283,-0.0443,0.88,0.248,0.316,-0.79,0.487,0.219,-1.41 (inactive),0.03,-4.37 (inactive),0.713 (inactive),-0.976 (inactive),2.86 (inactive),0.202,-0.154,0.568,0.234,0.437
O=C1[C@H]2[C@H]3[C@H](O)[C@H](O)CC(=NOC[C@@H](O)COCc4ccco4)[C@H]3CC[C@H]2C(=O)N1Cc1ccccc1,-0.267,-0.429,-0.326,-1.55,0.691,0.633,-0.287,0.496,-0.438,0.737 (inactive),-0.0661,-0.734 (inactive),0.448 (inactive),-0.474 (inactive),0.479 (inactive),-0.68,-0.182,0.246,0.462,1.38
COC(=O)[C@H]1O[C@@H](c2c(OC)c(OC)c(C)c(OC)c2OC)[C@H](C)[C@@H](O)[C@H]1C,0.377,0.998,0.169,0.902,0.694,0.577,0.274,1.08,0.526,-0.246 (inactive),0.2,0.299 (inactive),-0.895 (inactive),0.564 (inactive),1.12 (inactive),0.353,0.141,0.859,0.295,0.434
